# Lassa entry – qHTS for Inhibitors of binding or entry into cells for Lassa Virus; 4.1% of 18,000 active; Lassa virus pseudotyped entry inhibition, cell-based qHTS; AID 720533, 2013; Potency, µM (doses to about 49.2 µM), for inactives: top-dose activity change, negative = inhibition, hits mostly inhibitors
# MARV entry inh – qHTS for Inhibitors of binding or entry into cells for Marburg Virus | Marburg virus pseudotype entry/binding inhibition, cell-based | Potency, µM (highest dose often 49.2 µM), without a hit: at the top dose activity change, negative = inhibition, most hits filed as inhibitors | 6.5% of 18,000 active | AID 720532, 2013
# The depositor's hits bear a star; ? = inconclusive; [ ] = remark or other dose. Hits are enriched below; roughly 7.1% of the tested compounds scored in any of these assays. Calls come from the whole dose curve; tested in HEK293 cells. % is set by controls: 0 for no effect and ±100 for the full control effect; potency is the fitted concentration of half-maximal effect.
SMILES,Lassa entry,MARV entry inh
NC(=O)OC[C@@H]1[C@H](NC(=O)/C(=N\OCC(=O)O)c2csc(N)n2)C(=O)N1S(=O)(=O)O,9%,19%
CC(CC(c1ccccc1)c1ccccc1)NC(C)(C)C (centres undefined),?,13µM*
Cc1cc(CNC(=O)CCN2Cc3cc(Cl)ccc3OC(C)C2)nn1C (centres undefined),2%,-2%
CCOC(=O)CN1C(=O)[C@]2(O[C@H](COc3ccccc3)CC3=C2CCC3)c2ccccc21,-15%[8.59 µM],30%[8.59 µM]
O=C(OC1Cc2c(O)cc(O)cc2OC1c1cc(O)c(O)c(O)c1)c1cc(O)c(O)c(O)c1 (centres undefined),-1%,8.9µM*
CN1[C@@H](C[C@@H](O)c2ccccc2)CCC[C@@H]1C[C@H](O)c1ccccc1,8%[17.8 µM],?
CO/N=C(\C(=O)N[C@@H]1C(=O)N2C(C(=O)[O-])=C(C[n+]3ccc(N)n3CCO)CS[C@H]12)c1csc(N)n1,-19%,-12%
C[C@]12CC[C@H](OS(=O)(=O)O)CC1=CC[C@@H]1[C@@H]2CC[C@]2(C)C(=O)CC[C@@H]12,-7%,-8%
Cc1cccc(CNC(=O)c2cnn(-c3ncc(C)c(-c4cccs4)n3)c2C2CC2)n1,-10%,6%
CNCCNS(=O)(=O)c1cccc2cnccc12,23%,-16%
